According to PubChem BioAssay:
Calls of active or inactive are those of the source.

Key:
[1] = system: Plasmodium falciparum Sir2 (PF13_0152, Sir2A); assay: pfSir2 binders on small-molecule microarrays, primary screen, biochemical, small-molecule microarray, 635 nm fluorescence (AID 1098); conditions: small-molecule microarray binding, fluorescence 635 nm; higher = more signal;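 further: score merges spot fluorescence intensity with its signal-to-noise ratio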
[2] = small-molecule microarray binders of probe aDKK1, primary screen, biochemical, biotinylated probe, 635/667 nm fluorescence (AID 1099); conditions: higher = more signal;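 further: score merges 667nm spot fluorescence with signal to noise across triplicate slides; reference of the scale not given here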
[3] = small-molecule microarray binders of probe aCHRDL2, primary screen, biochemical, biotinylated probe, 635/667 nm fluorescence (AID 1100); conditions: higher = more signal
[4] = splicing luciferase reporter signal modulators, primary screen, spliceosome inhibition project, cell-based, HEK293, splice +/- reporter (AID 1101); conditions: luminescence, 24 h, higher = more signal, called active from +8 up or from −8 down;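 further: HEK293 cells carrying a splicing-competent luciferase reporter gene; test concentration not given here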
[5] = biological target: Fibroblast growth factor 10 (Homo sapiens) (UniProt O15520); assay: FGF10 binders on small-molecule microarrays, primary screen, biochemical, small-molecule microarray, 635 nm fluorescence (AID 1102); conditions: FGF10 binding, fluorescence 635 nm, higher = more signal
Chain of Fibroblast growth factor 10 (Homo sapiens) (O15520 whole entry, looked up): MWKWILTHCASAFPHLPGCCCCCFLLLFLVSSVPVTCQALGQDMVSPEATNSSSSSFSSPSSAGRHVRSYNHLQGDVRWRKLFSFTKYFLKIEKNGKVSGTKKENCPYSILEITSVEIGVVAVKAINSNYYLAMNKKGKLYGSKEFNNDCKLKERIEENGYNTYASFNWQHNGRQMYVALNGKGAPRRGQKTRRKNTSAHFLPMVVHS

[6] = system: glycogen synthase kinase-3 (GSK3A per assay name; protocol says GSK3B); assay: GSK3 binders on small-molecule microarrays, primary screen, biochemical, small-molecule microarray, 635 nm fluorescence, GSK3A (AID 1103); conditions: small-molecule microarray binding, fluorescence 635 nm; higher = more signal; further: the record names both GSK3A and GSK3B
[7] = biological target: Epidermal growth factor receptor (Homo sapiens) (UniProt P00533); assay: EGFR binders on small-molecule microarrays, primary screen, biochemical, small-molecule microarray, 635 nm fluorescence (AID 1104); conditions: EGFR binding, higher = more signal;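 further: score merges 667 nm emission intensity with spot signal to noise over triplicate slides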
Chain of Epidermal growth factor receptor (Homo sapiens) (P00533 whole entry, looked up): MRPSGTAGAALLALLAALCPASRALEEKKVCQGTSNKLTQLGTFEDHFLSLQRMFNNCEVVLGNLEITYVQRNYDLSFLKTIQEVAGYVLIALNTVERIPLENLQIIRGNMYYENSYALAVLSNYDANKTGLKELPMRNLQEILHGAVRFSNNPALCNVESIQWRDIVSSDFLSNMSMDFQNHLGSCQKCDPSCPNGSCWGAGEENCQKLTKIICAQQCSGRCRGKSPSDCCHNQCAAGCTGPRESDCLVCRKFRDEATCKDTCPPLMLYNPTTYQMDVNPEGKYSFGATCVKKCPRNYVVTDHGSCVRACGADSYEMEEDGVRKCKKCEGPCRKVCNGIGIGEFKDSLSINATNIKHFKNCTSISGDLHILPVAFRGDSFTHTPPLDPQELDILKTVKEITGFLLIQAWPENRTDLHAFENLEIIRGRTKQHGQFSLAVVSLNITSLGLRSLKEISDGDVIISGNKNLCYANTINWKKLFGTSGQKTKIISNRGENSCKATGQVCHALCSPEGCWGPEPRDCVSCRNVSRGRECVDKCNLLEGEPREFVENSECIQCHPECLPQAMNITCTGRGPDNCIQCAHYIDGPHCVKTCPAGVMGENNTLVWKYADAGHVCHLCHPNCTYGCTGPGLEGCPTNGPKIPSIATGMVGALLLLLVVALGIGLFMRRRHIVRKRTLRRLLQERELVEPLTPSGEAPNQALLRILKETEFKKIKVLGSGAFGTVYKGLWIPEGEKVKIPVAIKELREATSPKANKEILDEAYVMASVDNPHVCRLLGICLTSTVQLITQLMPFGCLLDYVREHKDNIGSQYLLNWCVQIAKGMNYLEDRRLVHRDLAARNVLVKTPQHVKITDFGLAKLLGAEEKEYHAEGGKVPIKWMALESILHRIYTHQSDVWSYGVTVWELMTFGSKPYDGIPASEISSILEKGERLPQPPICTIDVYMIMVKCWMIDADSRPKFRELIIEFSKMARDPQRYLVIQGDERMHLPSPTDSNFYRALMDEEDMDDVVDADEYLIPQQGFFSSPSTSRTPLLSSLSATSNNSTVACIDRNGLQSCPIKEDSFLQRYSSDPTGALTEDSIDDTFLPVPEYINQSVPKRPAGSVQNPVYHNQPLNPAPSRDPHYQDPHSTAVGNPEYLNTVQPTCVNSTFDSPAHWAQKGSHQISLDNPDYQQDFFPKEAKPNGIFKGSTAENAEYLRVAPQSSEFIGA

[8] = biological target: Follistatin-related protein 3 (Homo sapiens) (UniProt O95633); assay: FSTL3 binders on small-molecule microarrays, primary screen, biochemical, small-molecule microarray, 635 nm fluorescence (AID 1105); conditions: FSTL3 binding, higher = more signal;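 further: score merges emission near 667 nm and signal to noise per printed spot across three slides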
Chain of Follistatin-related protein 3 (Homo sapiens) (O95633 whole entry, looked up): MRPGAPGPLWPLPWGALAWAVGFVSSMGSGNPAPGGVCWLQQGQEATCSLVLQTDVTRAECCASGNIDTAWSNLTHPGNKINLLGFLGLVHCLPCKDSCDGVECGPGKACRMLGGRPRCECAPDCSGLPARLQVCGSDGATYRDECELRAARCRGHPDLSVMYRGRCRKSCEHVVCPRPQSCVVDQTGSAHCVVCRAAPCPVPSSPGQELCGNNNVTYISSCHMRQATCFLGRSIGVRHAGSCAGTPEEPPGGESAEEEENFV

[9] = biological target: Dickkopf-related protein 1 (Homo sapiens) (UniProt O94907); assay: DKK1 binders on small-molecule microarrays, primary screen, biochemical, small-molecule microarray, 635 nm fluorescence scan (AID 1106); conditions: DKK1 binding, higher = more signal;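 further: score merges emission near 667 nm with signal to noise over three replicate slides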
Chain of Dickkopf-related protein 1 (Homo sapiens) (O94907 whole entry, looked up): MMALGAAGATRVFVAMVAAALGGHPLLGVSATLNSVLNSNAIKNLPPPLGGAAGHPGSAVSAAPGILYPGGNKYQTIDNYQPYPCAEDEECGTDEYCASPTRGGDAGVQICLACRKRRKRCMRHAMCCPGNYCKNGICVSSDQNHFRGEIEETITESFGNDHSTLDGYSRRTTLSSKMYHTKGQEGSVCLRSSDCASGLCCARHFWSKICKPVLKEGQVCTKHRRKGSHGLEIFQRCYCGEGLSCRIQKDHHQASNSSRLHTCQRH

[10] = system: Inhibin beta A chain (activin A); assay: INHBA (activin A) binders on microarrays, primary screen, biochemical, small-molecule microarray, 635 nm fluorescence scan (AID 1107); conditions: small-molecule microarray binding, higher = more signal;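 further: mouse activin A protein probed at 4.33 µg/mL on printed slides; score merges bound-protein fluorescence near 667 nm with spot signal-to-noise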

| SMILES | composite z-score [1] | composite z-score [2] | composite z-score [3] | z-score [4] | composite z-score [5] | composite z-score [6] | composite z-score [7] | composite z-score [8] | composite z-score [9] | composite z-score [10] |
| --- | --- | --- | --- | --- | --- | --- | --- | --- | --- | --- |
| CC(C)(C)OC(=O)CC[C@]1(C(N)=O)N=C(c2ccc(OCCCO)cc2)O[C@H]1c1ccccc1N=[N+]=[N-] | 0.793 | 0.929 | 0.975 | -1.24 (inactive) | 1.5 | -0.0657 | -0.204 | 0.0699 | -0.307 | 1.23 |
| [N-]=[N+]=Nc1ccccc1C[C@@]1(C(=O)NCC(O)CO)N=C(c2ccc(OCCCO)cc2)O[C@@H]1c1ccccc1N=[N+]=[N-] (stereo not given in full) | 1.05 | 0.106 | 1.09 | 8.25 (active) | 0.233 | 0.446 | -0.283 | 0.855 | -0.67 | 1.33 |
| CCCCN1CC=CC23O[C@@H]4/C=C\CCC(C)OC(=O)C4[C@H]2C(=O)N(CCO)[C@@H]3C1=O (stereo not given in full) | 1.38 | -0.218 | 0.64 | 0.267 (inactive) | -1.17 | -0.415 | -0.652 | -0.0882 | -0.231 | 1.19 |
| Cc1c(NC(=O)/C(C#N)=C/C=C/c2ccc([N+](=O)[O-])cc2)c(=O)n(-c2ccccc2)n1C | 1.18 | 1.24 | 0.761 | 0.652 (inactive) | 1.19 | 1.15 | 0.404 | 1.21 | 0.534 | 0.256 |
| CC(C)[Si](C#Cc1ccccc1)(O[C@H](c1ccccc1)c1cn(Cc2ccccc2)nn1)C(C)C | 1.56 | 0.191 | -0.386 | -1.97 (inactive) | 0.785 | 1.06 | 0.726 | 1.49 | 1.86 | -0.165 |
| CO[C@H]1O[C@H](CO)[C@@H](OC(=O)Nc2cccc(F)c2)[C@H](OC(=O)c2cc3ccccc3[nH]2)[C@H]1OC(=O)c1cc2ccccc2[nH]1 | -0.233 | -0.448 | -0.154 | -1.57 (inactive) | 0.284 | -0.199 | -0.213 | 0.469 | 0.135 | 0.0912 |
| COC(=O)[C@]1(Cc2ccccc2N=[N+]=[N-])N=C(c2ccc(OCCCO)cc2)O[C@@H]1c1ccccc1CN=[N+]=[N-] | 0.843 | 2.44 | 1.13 | 2.71 (inactive) | 0.975 | 0.712 | 0.0466 | 0.315 | 0.236 | 1.1 |
| CN1C2C=C(c3ccc(CO)cc3)C(C3C(=O)N(C(N)=O)C(=O)C32)C1C1CC1 (stereo not given) | 0.261 | -0.202 | 0.0427 | 0.0567 (inactive) | -0.241 | -0.32 | -0.127 | -0.722 | -0.188 | -0.586 |
| C[C@]1(C(=O)NCC(F)(F)F)c2ccccc2C(=O)N(Cc2cc(C(F)(F)F)cc(C(F)(F)F)c2)[C@H]1c1ccc(CO)cc1 | 0.786 | 0.338 | 0.543 | 0.272 (inactive) | -0.2 | -0.447 | -0.654 | -0.695 | -0.399 | -0.497 |
| O=C(N1CCOCC1)[C@]1(CCS(=O)(=O)c2ccccc2)N=C(c2ccc(OCCCO)cc2)O[C@@H]1c1ccccc1 | 1.5 | 1.18 | 1.37 | -1.04 (inactive) | 0.59 | 0.7 | -0.113 | 0.488 | -0.753 | 0.599 |
| COC(=O)C(CC#Cc1ccc2c(c1)[C@]1(C(=O)N2)[C@H](C(=O)N2CCN(c3ncccn3)CC2)[C@H]2C(=O)O[C@H](c3ccccc3)[C@H](c3ccccc3)N2[C@@H]1c1ccc(O)cc1)C(=O)OC | 1.57 | 2.26 | 1.34 | -0.0485 (inactive) | 1.09 | 1.37 | 1.18 | 1.47 | 0.856 | 1.59 |
| COC(=O)C(CC#Cc1ccc2c(c1)[C@]1(C(=O)N2)[C@H](c2ccccc2OCCO)N2[C@H](c3ccccc3)[C@H](c3ccccc3)OC(=O)[C@H]2[C@@H]1C(=O)N1CCN(c2ncccn2)CC1)C(=O)OC | 1.01 | -0.216 | -0.145 | -0.376 (inactive) | 0.683 | 1.29 | 0.484 | 1.27 | 0.891 | 0.143 |
| COC(=O)C(CC#Cc1ccc2c(c1)[C@]1(C(=O)N2)[C@H](c2ccc(OCCO)cc2)N2[C@H](c3ccccc3)[C@H](c3ccccc3)OC(=O)[C@H]2[C@@H]1C(N)=O)C(=O)OC | 1.01 | -0.201 | 0.669 | 0.373 (inactive) | -0.122 | -0.0277 | -0.69 | 0.025 | -0.531 | 0.161 |
| C=CCNC(=O)[C@H]1[C@@H]2C(=O)O[C@@H](c3ccccc3)[C@@H](c3ccccc3)N2[C@@H](c2ccc(O)cc2)[C@]12C(=O)N(C(=O)OCCOC)c1ccc(C#Cc3ccc(OC)cc3)cc12 | 1.21 | -0.0387 | 0.478 | -0.294 (inactive) | 0.88 | 1.08 | 0.215 | 0.448 | 0.211 | 0.794 |
| COC(=O)C1=CC(CCCO)=CC(c2ccc(CN3CCCC3)cc2)N(C)C=C1C(=O)OC (stereo not given) | 1.65 | 0.629 | 0.549 | 0.657 (inactive) | 0.883 | -0.302 | -0.138 | 0.345 | -0.36 | 0.861 |
| CC(CO)N1C(=O)[C@@H]2[C@H]3C(=O)OCC=C[C@H]3OC23C=CCN(c2ccc4ccccc4c2)C(=O)[C@@H]13 (stereo not given in full) | -0.893 | -0.0682 | 0.725 | 0.445 (inactive) | -0.916 | -1.56 | -1.64 | -1.66 | -1.83 | -1.18 |

| SMILES | composite z-score [1] | composite z-score [2] | composite z-score [3] | z-score [4] | composite z-score [5] | composite z-score [6] | composite z-score [7] | composite z-score [8] | composite z-score [9] | composite z-score [10] |
| --- | --- | --- | --- | --- | --- | --- | --- | --- | --- | --- |
| O=C1O[C@@H](c2ccccc2)[C@@H](c2ccccc2)N2[C@@H](c3ccc(OCCO)cc3)[C@]3(C(=O)Nc4ccc(C#CC5=CCCCC5)cc43)[C@@H](C(=O)Nc3nc4ccccc4s3)[C@H]12 | 1.63 | -0.127 | -1.13 | -0.61 (inactive) | 1.01 | 0.489 | 0.554 | 0.0685 | -0.188 | -0.289 |
| CC(C)C[C@H]1NC(=O)CNC(=O)[C@@]23C(=O)N[C@@H](Cc4ccccc4)C2[C@H](C)[C@@]2(C)O[C@H]2C3/C=C/C/C=C\CNC1=O (stereo not given in full) | 0.288 | -0.129 | -0.671 | 0.187 (inactive) | 0.749 | 0.407 | 0.181 | 0.811 | 0.267 | 1.48 |
| CCCCN1CC=CC23O[C@@H]4/C=C\CCCOC(=O)C4[C@H]2C(=O)N(CCCCCCO)[C@@H]3C1=O (stereo not given in full) | 0.502 | -0.196 | 0.663 | -1.09 (inactive) | -0.764 | -0.755 | -1.08 | -0.451 | -1.75 | 0.627 |
| CC(C)N1C(=O)[C@@]2(Cc3ccccc31)c1ccccc1C(=O)N(Cc1ccccc1C(F)(F)F)[C@H]2c1ccc(CO)cc1 | 1.73 | 0.444 | -0.756 | -0.352 (inactive) | 0.178 | 0.366 | 0.0355 | 1.39 | 1.08 | 0.66 |
| C=C(CCCC)C(=O)CC[C@H](OC(=O)c1ccccc1-c1ccccc1C(=O)O)c1cccc(OCCO)c1 | 0.642 | -0.399 | -0.454 | -0.289 (inactive) | -0.282 | -0.121 | -0.988 | -0.578 | 0.0668 | 1.33 |
| C=C(C(=O)CC[C@@H](OC(=O)c1ccccc1-c1ccccc1C(=O)O)c1ccc(OCCO)cc1)C(C)C | 0.994 | -0.0581 | -0.375 | 0.379 (inactive) | 1.22 | 0.674 | 0.267 | 1.08 | 0.776 | 0.768 |
| COCCCNC(=O)[C@@]1(c2ccc([N+](=O)[O-])cc2)CC(=O)N(C2CCCCC2)[C@@H]1c1ccc(CO)cc1I | 1.62 | 0.0269 | 0.64 | -1.1 (inactive) | 0.453 | 1.16 | -0.323 | 0.102 | -0.582 | 0.717 |
| O=C(CS)NCCCCCCNC(=O)[C@H]1C[C@H]2C(=O)NCC(=O)N2[C@H]1c1cccc(OCCO)c1 | 1.09 | -0.0292 | -0.027 | -2.02 (inactive) | 0.901 | -0.21 | 0.696 | 0.604 | 0.602 | 0.665 |
| CN(C)CCCCNC(=O)[C@H]1C[C@H]2C(=O)N[C@@H](CCCCN(C)C)C(=O)N2[C@H]1c1ccc(O)cc1 | 1.12 | -0.265 | -0.508 | -1.73 (inactive) | 0.174 | -0.0777 | 0.821 | 0.592 | 1.16 | -0.0636 |
| CC(C)C[C@@H]1NC(=O)[C@H]2C[C@@H](C(=O)O)[C@@H](c3cccc(OCCO)c3)N2C1=O | 0.524 | 0.0083 | 0.677 | 0.256 (inactive) | 0.0039 | 0.969 | 0.193 | 1.2 | 1.11 | 1.19 |
| C=CC[C@H](O)c1ccc(O)c2ccccc12 | 0.623 | -0.196 | -0.0155 | -1.26 (inactive) | 1.1 | 1.01 | 1.04 | 1.42 | 1.34 | 1.21 |
| COC(=O)[C@@]1(Cc2ccccc2)[C@H]2c3cc(C(=O)N(C)C)n(Cc4ccc(Cl)c(C(F)(F)F)c4)c3C[C@H]2CN1C(=O)c1ccccc1 | 0.685 | 0.841 | 1.02 | -1.45 (inactive) | 1.37 | 1.31 | 0.603 | 1.45 | 0.283 | 1.29 |
| CCCNC(=O)[C@@]1(Sc2ccc(C)cc2)CC(=O)N(Cc2cc(C(F)(F)F)cc(C(F)(F)F)c2)[C@@H]1c1ccc(CO)cc1 | -0.441 | -0.09 | 0.738 | -1.58 (inactive) | 0.0468 | -0.365 | -0.738 | -0.888 | -1.2 | 0.108 |
| COc1ccc([Si](C)(C)[C@@H]2[C@@H](CC(=O)N3CCC[C@H]3CO)O[C@]3(C(=O)N(Cc4cccc(N5C(=O)c6cccc7cccc5c67)c4)c4ccccc43)[C@H]2C)cc1 | 1.22 | -0.164 | 0.0325 | -0.134 (inactive) | 0.415 | 0.0816 | 0.192 | 0.402 | 0.655 | 0.608 |
| C=CCC(OC(C)=O)[C@@H]1[C@@H](N(Cc2cccc3ccccc23)C(=O)c2ccc(C)cc2)c2cc(OCCCO)ccc2N1C(=O)Cc1ccc2ccccc2c1 (stereo not given in full) | -0.542 | 0.0891 | 0.135 | -1.86 (inactive) | -0.123 | -0.0662 | 0.13 | -0.345 | 0.248 | 1.34 |
| C=C[C@H](OC)[C@@H](O)c1ccc(OC)c(O)c1 | 0.352 | -0.464 | 0.37 | 0.772 (inactive) | -0.928 | -1.3 | -1.14 | -1.91 | -1.29 | -1.28 |
